Results published in PubChem BioAssay AID2280 (The Scripps Research Institute Molecular Screening Center, 2010).
Values joined by “and” are separate entries in the source; they are usually repeats but may differ in a detail not shown here. Identical values can stand only once. About 1,400 (0.44%) of roughly 320,000 compounds were called active.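 How the source made its calls: active means percent inhibition above a per-plate cutoff, the plate mean of test compounds plus 3 SD (cut at about 30% in these data); inactive means the rest.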 Shown is part of a subset that was picked to be rich in actives. The source holds several records for some structures; these can differ, active in one and inactive in another.

The compounds below were run against Female germline-specific tumor suppressor gld-1 (Caenorhabditis elegans) (UniProt Q17339) (assay: small molecules blocking C. elegans GLD-1 RNA recognition – biochemical, fluorescence polarization, primary screen (AID 2280;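 further: 0% = DMSO wells with GLD-1 and probe and 100% = wells lacking GLD-1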)). Conditions: purified GLD-1 + fluorescein TGE RNA, at 5.96 µM, stronger effect = higher value.
Sequence of Female germline-specific tumor suppressor gld-1 (Caenorhabditis elegans) (Q17339 whole entry, looked up): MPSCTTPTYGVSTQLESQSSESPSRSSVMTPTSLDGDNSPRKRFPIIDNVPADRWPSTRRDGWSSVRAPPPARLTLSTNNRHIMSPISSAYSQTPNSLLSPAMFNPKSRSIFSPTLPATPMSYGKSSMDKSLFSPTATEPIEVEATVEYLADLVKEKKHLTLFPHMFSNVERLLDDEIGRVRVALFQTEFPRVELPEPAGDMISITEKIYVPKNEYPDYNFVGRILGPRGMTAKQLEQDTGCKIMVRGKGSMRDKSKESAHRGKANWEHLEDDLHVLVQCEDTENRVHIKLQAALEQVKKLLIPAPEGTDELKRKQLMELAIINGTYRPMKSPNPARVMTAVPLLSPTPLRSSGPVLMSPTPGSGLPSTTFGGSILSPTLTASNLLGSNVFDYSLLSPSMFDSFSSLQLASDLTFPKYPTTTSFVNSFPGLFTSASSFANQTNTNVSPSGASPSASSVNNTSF

| Structure (SMILES) | inhibition |
| --- | --- |
| CN(C(=O)COC(=O)c1cc(-c2ccco2)nc2ccccc12)C1CCS(=O)(=O)C1 (configuration not stated) | 24.7% (inactive) |
| Cc1ccc(S(=O)(=O)C(C#N)c2nc3ccccc3nc2N2CCCC2)cc1C (configuration not stated) | 54.9% (active) |
| CC(=O)c1nnn(-c2ccc(Cl)cc2C#N)c1C | 2.27% (inactive) |
| CN(C)C=NC(=O)c1cccn1-c1ncc(C(F)(F)F)cc1Cl | 3.24% (inactive) |
| O=C(COC(=O)CSc1ccccc1)Nc1ccc(F)cc1F | -2.02% (inactive) |
| O=C1c2cccc(OCC(=O)N3N=C(c4cccs4)CC3c3ccc(F)cc3)c2CCN1Cc1ccccc1 (configuration not stated) | -0.98% (inactive) |
| COCCN1C=C2C(=O)C(C)(OC(=O)C3CCCC3)C(=O)C=C2C=C1c1ccsc1 (configuration not stated) | 23.1% (inactive) |
| COc1ccc(C2C=C(c3ccc(Br)cc3)Nc3nc(NS(C)(=O)=O)nn32)cc1 (configuration not stated) | 155% (active) |
| O=C(c1cc(=O)c2ccccc2o1)N1CCN(c2ccccc2)CC1 | -3.54% (inactive) |
| C[C@@H]1CC[C@@]2(OC1)O[C@H]1C[C@H]3[C@@H]4CC=C5C[C@@H](O)[C@H](O)C[C@]5(C)C4CC[C@]3(C)[C@H]1[C@@H]2C (some centres not stated) | -7.94% (inactive) |
| COC(=O)c1ccc(CNC(=O)C2CCC(=O)N(Cc3ccccn3)C2)cc1 (configuration not stated) | 0.64% (inactive) |
| Cc1cc(NC(=O)CSc2nc3c(cc2C#N)CCCCC3)no1 | 6.13% (inactive) |
| COc1ccc(OC)c(NC(=O)N[C@H](Cc2ccccc2)C(=O)NN)c1 | 6.48% (inactive) |
| CCCn1c(C(C)Nc2nc(-c3ccc(C)cc3)cs2)nc2cc(Cl)c(N3CCCCC3)cc21 (configuration not stated) | 2.12% (inactive) |
| COC(=O)c1sccc1NN1C(=O)c2ccccc2C1=O | 4.27% (inactive) |
| COc1ccc(CCN2C(=O)CC(N3CCC(C(N)=O)CC3)C2=O)cc1OC (configuration not stated) | 1.78% (inactive) |
| COC(=O)CCCC1=CC2=CC(=O)C(C)(OC(=O)c3cccs3)C(=O)C2=CN1c1cccc(C#N)c1 (configuration not stated) | 38.1% (active) |
| O=S(=O)(NCc1cccnc1)c1ccc(Br)s1 | 2.39% (inactive) |
| CCOC(=O)C(C)n1cnc2c(nnn2-c2ccc(F)cc2)c1=O (configuration not stated) | 2.21% (inactive) |
| O=C1NCCn2nc3ccccc3c21 | -0.55% (inactive) |
| CC(=O)Nc1ccccc1Sc1ccc2c3c(cccc13)C(=O)N(c1ccc(C)cc1)C2=O | 0.24% (inactive) |
| CC/C(=N/Nc1ccccc1)c1cnnc(SC)n1 | 2.17% (inactive) |
| C1=C(N2CCOCC2)/C(=C/c2nc3ccccc3[nH]2)CC1 | 72.7% (active) |

| Structure (SMILES) | inhibition |
| --- | --- |
| CCC(C)[C@H](NC(=O)N1CCn2c1nc1ccccc12)C(=O)NCc1ccc(OC)cc1 (some centres not stated) | 12.5% (inactive) |
| COc1ccc(CCNS(=O)(=O)c2cc3c(cc2C)NC(=O)CO3)cc1OC | 5.55% (inactive) |
| COc1ccc(NC(=O)CN(C)C(=O)c2cc(-c3ccc(C)o3)nc3ccccc23)cc1 | 1.85% (inactive) |
| CN1c2ccc(C=O)c3c(C=O)ccc(c23)N(C)C1(C)C | 134% (active) |
| CC(C)(C)NC(=O)CN1CCC(NC(=O)C23CC4CC(CC(C4)C2)C3)CC1 | -2.46% (inactive) |
| Cc1ccc2nc(N3C(=O)C(O)=C(C(=O)c4ccco4)C3c3cccc(O)c3)sc2c1 (configuration not stated) | 0.27% (inactive) |
| CCN(C[C@H]1N[C@@](CC)(C(=O)OC)[C@H]2C(=O)N(C)C(=O)[C@@H]12)C(=O)Nc1ccc(F)cc1 | 1.26% (inactive) |
| CCOC(=O)c1cnc2nc(SCc3ccccc3Cl)[nH]n2c1=O | -4.26% (inactive) |
| CSCCC(NS(=O)(=O)c1ccc2c(c1)oc(=O)n2C)C(=O)NCc1ccccc1 (configuration not stated) | 4.5% (inactive) |
| CC[C@]1(O)C[C@@H]2CN(CCc3c([nH]c4ccccc34)[C@@](C(=O)OC)(c3cc4c(cc3OC)N(C)[C@H]3[C@@](O)(C(=O)OC)[C@H](OC(C)=O)[C@]5(CC)C=CCN6CC[C@]43[C@@H]65)C2)C1 | 35.9% (active) |
| CCCCCCn1c(CN2CCCC(C)C2)nc2c1c(=O)n(C)c(=O)n2C (configuration not stated) | 9.13% (inactive) |
| O=C(Nc1cccc(F)c1)N1C2CCC1CC(O)(c1cccnc1)C2 (configuration not stated) | -5.02% (inactive) |
| COCCn1c(N)c(N(Cc2ccccc2)C(=O)C2CCCCC2)c(=O)[nH]c1=O | 7.47% (inactive) |
| CN(c1ccccc1)S(=O)(=O)c1ccc2[nH]c(=O)[nH]c2c1 | -0.63% (inactive) |
| CCOC(=O)c1ccccc1CN1C(=O)c2ccccc2S1(=O)=O | 1.98% (inactive) |
| CCC(CO)Oc1cc(NCc2ccccc2)c2ncn(C3CCCC3)c2c1 (configuration not stated) | 5.5% (inactive) |
| Cc1c(CN2CCCCC2)c(O)n(CCO)c(=O)c1C#N | 7.69% (inactive) |
| NC(=O)c1ccc(-c2csnn2)cc1 | -0.25% (inactive) |
| COc1ccc(C2=CC(c3cccc(OC)c3)n3nnnc3N2)cc1 (configuration not stated) | 14.6% (inactive) |
| CC(C)[C@H](NC(=O)N1CCn2c1nc1ccccc12)C(=O)NC1CC1 | -3.08% (inactive) |
| CC(C)CCn1c(=O)c2c(nc3n2CCCN3Cc2ccccc2)n(C)c1=O | 2.24% (inactive) |
| CC[C@]1(O)CC2CN(CCc3c([nH]c4ccccc34)[C@@](C(=O)OC)(c3cc4c(cc3OC)N(C=O)[C@H]3[C@@](O)(C(=O)OC)[C@H](OC(C)=O)[C@]5(CC)C=CCN6CC[C@]43[C@@H]65)C2)C1 (some centres not stated) | 8% (inactive) |
| CC(NC(=O)c1ccco1)c1ccc2c(c1)OCO2 (configuration not stated) | -0.47% (inactive) |

| Structure (SMILES) | inhibition |
| --- | --- |
| CC(NC(=O)CSc1nc2c(cc1C#N)CN(C)CC2)c1ccccc1 (configuration not stated) | 35.9% (active) |
| CCOc1ccc(N2CC(C(=O)NCCN3C(=O)S/C(=C\c4cccnc4)C3=O)CC2=O)cc1 (configuration not stated) | -0.09% (inactive) |
| COc1ccccc1CNS(=O)(=O)CC12CCC(CC1=O)C2(C)C (configuration not stated) | -1.89% (inactive) |
| COc1ccc2c(CC(=O)N3CCc4cc(OC)c(OC)cc4C3)coc2c1 | 5.21% (inactive) |
| Cc1cc(C)c(S(=O)(=O)N2CCCC2CNC(=O)c2ccc3c(c2)OCO3)c(C)c1 (configuration not stated) | -0.56% (inactive) |
| CCOC(=O)c1cc(C#N)c(N2CCCCC2)nc1-c1ccccc1 | -3.77% (inactive) |
| CCOC(=O)c1cccc(NC(=O)CN2C(=O)C3CC=CCC3C2=O)c1 (configuration not stated) | 4.12% (inactive) |
| CCCn1c(C2CCCN2c2nc(-c3ccc(C)cc3)cs2)nc2cc(Cl)c(N3CCCCC3)cc21 (configuration not stated) | 34.6% (active) |
| O=C(C1=C(O)C(=O)N(CCOCCO)C1c1ccccn1)c1cccs1 (configuration not stated) | 5.95% (inactive) |
| CCCCn1ccnc1C(=O)c1cccc(S(=O)(=O)N2c3ccccc3CC2C)c1 (configuration not stated) | 0.24% (inactive) |
| Cc1sc2ncnc(SCC(=O)Nc3ccc(CN4CCCC4)cc3)c2c1C | -0.9% (inactive) |
| CN(C)c1ccc(Nc2c3c4c(cccc4n(C)c2=O)C(=O)c2ccccc2-3)cc1 | 53.9% (active) |
| CCOc1cc(/C=C2/C(=N)N3OC(C)=CC3=NC2=O)ccc1OC | -3.88% (inactive) |
| CC(Sc1nnc(-c2cccs2)n1C1CC1)C(=O)NCC1CCCO1 (configuration not stated) | -1.09% (inactive) |
| Cc1ccc(CNC(=O)c2cccc3c2C(=O)c2ccc(N4CCC(C)CC4)cc2S3(=O)=O)cc1 | 124% (active) |
| O=C(Nc1cccc(F)c1)[C@@H]1CCCN1 | 4.36% (inactive) |
| COc1ccc(Nc2cc(Cl)ccc2C(=O)O)cn1 | 66.1% (active) |
| COc1ccc(C(C)=O)cc1COC(=O)Cn1cnc2ccccc2c1=O | -1.6% (inactive) |
| CC(=O)c1c(C)[nH]c(C(=O)CN2C(=O)NC(C)(C)C2=O)c1C | 1.35% (inactive) |
| O=C1c2ccccc2-c2ncnc3c(N4CCOCC4)cc(N4CCOCC4)c1c23 | 47.9% (active) |
| O=C(C1=C(O)C(=O)N(c2ncccn2)C1c1cccs1)c1ccco1 (configuration not stated) | 110% (active) |
| Cc1nn(C)cc1C(=O)c1ccccc1 | 1.39% (inactive) |
| CCCC1OC23CCCCC2C(C#N)(C#N)C1(C#N)C(=N)O3 (configuration not stated) | 63.5% (active) |

| Structure (SMILES) | inhibition |
| --- | --- |
| COc1ccc(Cl)cc1NC(=O)COC(=O)c1ccc(Br)o1 | -3.63% (inactive) |
| C[C@H](CO)N1C[C@H](C)[C@@H](CN(C)Cc2ccc(-c3ccccc3)cc2)Oc2ccc(NC(=O)Cn3cnnn3)cc2C1=O | 2.45% (inactive) |
| O=[N+]([O-])c1cc(S(=O)(=O)Nc2cccc(Cl)c2)ccc1N=Nc1c(O)[nH]c2ccccc12 | 0.17% (inactive) |
| O=[N+]([O-])/C=C/c1ccc2c(ccn2Cc2ccccc2)c1 | 7.04% (inactive) |
| N#CCc1ccc(NC(=O)c2ccccc2C(=O)Nc2ccc(CC#N)cc2)cc1 | -0.7% (inactive) |
| CCCn1c(C2CCCN2c2nc(-c3ccc(OC)cc3)cs2)nc2ccccc21 (configuration not stated) | 9.35% (inactive) |
| O=C(COC(=O)c1cc[n+]([O-])cc1)Nc1ccc(Cl)c(C(F)(F)F)c1 | 8.04% (inactive) |
| O=C(OCC1OC(Oc2ccc(O)cc2)C(O)C(O)C1O)c1ccccc1 (configuration not stated) | 2.13% (inactive) |
| CC(C)(C)c1ccc(Cn2nnc3c(=O)[nH]c(C4CCCN(C(=O)c5ccco5)C4)nc32)cc1 (configuration not stated) | 4.28% (inactive) |
| O=C(O)CCn1c(Cc2ccccc2)nc2ccccc21 | -2.47% (inactive) |
| O=c1[nH]cccc1-c1nc2ccccc2n1Cc1ccc(Cl)cc1 | 45% (active) |
| OC1CN=C2Sc3ccccc3N2C1 (configuration not stated) | 12.5% (inactive) |
| COC(=O)[C@H]1[C@H]2C[C@H]3c4[nH]c5ccccc5c4CCN3C[C@@H]2CC[C@@H]1O | 8.5% (inactive) and 48.8% (active) |
| Cc1ccccc1Nc1nc(N)nc(CN2CCN(c3ccccn3)CC2)n1 | 2.81% (inactive) |
| COc1ccc(OC)c(C(=O)c2ccc(C(=O)N3CCN(Cc4csc(C)n4)CC3)cc2)c1 | -0.78% (inactive) |
| C/C(=N\NC(=O)c1ccoc1C)c1ccccc1O | 2.44% (inactive) |
| O=C(NCCc1ccccc1)C1CCN(S(=O)(=O)c2ccc(Br)s2)CC1 | 4.67% (inactive) |
| COC(=O)c1sc(-c2ccc(C(C)(C)C)cc2)cc1NC(=O)/C=C/C(=O)O | -0.27% (inactive) |
| Nc1cccc2c1C(=O)N(Cc1nnc(-c3ccccc3Br)o1)C2=O | 37% (active) |
| Oc1ccc(-c2onc3ccc(Cl)cc23)cc1 | 8.29% (inactive) |
| NS(=O)(=O)c1ccc(N=Nc2c(O)[nH]c3ccc(Br)cc23)cc1 | 15.6% (inactive) |
| COCCn1c(N)c(NCc2ccccc2)c(=O)[nH]c1=O | 94.7% (active) |
| Cc1ccc(NC(=O)c2ccc(Cl)nc2)cc1S(=O)(=O)N1CCOCC1 | -0.28% (inactive) |
